Measurements published in ChEMBL document CHEMBL3988442, “University of Dundee, Small-Polar-MMV Screening Library” (2021).
In all, about 48,000 compounds went through this assay and about 13,000 (27%) showed an effect of 50% or more. The list shows a part of the results.

Test system: Wolbachia pipientis
Test: Anti-Wolbachia Cell-Based Screen
Assay type: functional
Parameters: scale not given: in the data most compounds retested in dose-response had high values
Settings: 5 µM

Going from `O=C(CCN1CCCCO1)N1CC[C@H](O)[C@@H](O)C1` to `CC(=O)c1cc(CN2C[C@@H](CN3CCCC3)[C@@H](CO)C2)n(C)c1`, the “Percent Effect” value rises from -19.59% to 0.4917%.

Going from `Cc1ccc(S(=O)(=O)NC(=O)c2cc(S(C)(=O)=O)ccc2C)s1` to `COc1cc(Cl)ccc1CNC(=O)N(C)C(C)CS(C)(=O)=O` (stereo not given), the “Percent Effect” value falls from 12.42% to 2.125%.

First: CCOC(=O)c1ccc(CNC(=O)c2ccon2)o1
Second: Cc1ccc(CNC2(Cc3cc(-c4ccccc4)on3)COC2)o1
The “Percent Effect” value of the first is higher: 45.33% for the first, -15.57% for the second.

Going from `FC(F)(F)c1ccnc(N2CCCOCC2)c1` to `FC(F)(F)c1ccnc(N2CCCCCC2)c1`, the “Percent Effect” value rises from 1.908% to 6.382%.

Going from `OC1(CN2CCCC2)COCCN(c2cc(C(F)(F)F)ccn2)C1` (stereo not given) to `OC1(CN2CCCCC2)CCN(c2cc(C(F)(F)F)ccn2)C1` (stereo not given), the “Percent Effect” value rises from 99.83% to 106.3%.

First: Cc1cc(F)ccc1CN1CCC(O)(CN2CCCCC2)C1 (stereo not given)
Second: OC1(CN2CCCCC2)CCN(c2ccc(C(F)(F)F)cn2)C1 (stereo not given)
The “Percent Effect” value of the first is lower: -5.371% for the first, 107.5% for the second.

Compared with `O=C(c1cn(-c2ccc(C(F)(F)F)cn2)nn1)N1CCCCCC1`, `CS(=O)(=O)NCC1CCCN(c2ccc(C(F)(F)F)cn2)C1` (stereo not given) is higher in “Percent Effect” value: -5.295% for the first, 7.899% for the second.

Compared with `OC1(CN2CCCC2)COCCN(c2nccs2)C1` (stereo not given), `Cn1c(CN2CCCCCC2)cc(=O)c(O)c1CN1CCCC1` is higher in “Percent Effect” value: -1.349% for the first, 177.4% for the second.

Compared with `CCc1nnc(CNC(=O)CCCN2CCCCC2)s1`, `CCS(=O)(=O)N1CCC(c2nnc(CN3CCCCC3)n2C)CC1` is lower in “Percent Effect” value: -1.719% for the first, -11.51% for the second.

Going from `O=C(NCCNC(=O)C1CC1)c1sccc1Br` to `CCOc1cc(Cl)ccc1CNC(=O)N1CCCC(CO)C1` (stereo not given), the “Percent Effect” value falls from 0.3352% to -9.935%.

Compared with `Cc1cccc(C(C(=O)NCc2csc(-c3ncccn3)n2)N(C)C)c1` (stereo not given), `CN1CCN(Cc2ccccc2CNC(=O)c2cc(Cl)ccc2F)CC1` is lower in “Percent Effect” value: 2.9% for the first, -3.272% for the second.

First: CSC(CNS(=O)(=O)c1cnn(C)c1)c1cccc(Cl)c1 (stereo not given)
Second: COc1cc(Cl)ccc1CNC(=O)N1CCC(n2cncn2)CC1
The “Percent Effect” value of the first is lower: -0.2397% for the first, 88.5% for the second.

First: CCS(=O)(=O)N1CCC(c2nnc(CN3CCCCCC3)n2C)CC1
Second: Cn1c(CN2CCCCC2)cc(=O)c(O)c1CN1CCCCC1
The “Percent Effect” value of the first is lower: -3.352% for the first, 95.65% for the second.

First: Cc1noc(C2CCN(Cc3cc(=O)n(C)c(=O)n3C)CC2)n1
Second: Cn1ncc(C2CC(=O)NCc3nc4sccn4c32)c1C1CC1 (stereo not given)
The “Percent Effect” value of the first is higher: 2.603% for the first, -19.57% for the second.

Compared with `COc1ccc(OC)c(CNC(=O)N2CCC(n3cncn3)CC2)c1`, `CCC(CC)c1cc(CNC(=O)N2CCC(n3cncn3)CC2)on1` is lower in “Percent Effect” value: 67.1% for the first, -7.222% for the second.
